From PubChem
FH mod – Identification of activators of human fumarate hydratase by quantitative high-throughput screening. Fumarate hydratase, mitochondrial (Homo sapiens), P07954. FH coupled MDH/diaphorase resazurin fluorescence, 15 min. Potency, µM (series often up to 79.9 µM), for the others: at the top dose activity change, negative = inhibition, hits mostly inhibitors. hit rate 0.22% among 54,000; further: potency means the concentration at half of the fitted maximal effect; on the % scale 0 is the no-effect control and ±100 the full control effect; the screen sought activators but most active calls are inhibition curves; nearly all actives have a fitted effect of over 45% in size
NTMT1 inh – Primary qHTS for Inhibitors of N-terminal methyltransferase 1 (NTMT1): MTaseGlo Assay; N-terminal Xaa-Pro-Lys N-methyltransferase 1 (Homo sapiens), Q9BV86; NTMT1 MTase-Glo SAH luminescence, purified enzyme; Potency, µM (doses to about 114 µM), inactives show at the top dose activity change, negative = inhibition, most hits filed as inhibitors; hit rate 2.5% among 59,000; AID 1645870, 2021;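 further: potency means the concentration at half of the fitted maximal effect; plate controls were DMSO vehicle for no effect and no enzyme for full effect; nearly all actives have a fitted effect of over 65% in size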
Target sequence (Q9BV86 whole entry, looked up): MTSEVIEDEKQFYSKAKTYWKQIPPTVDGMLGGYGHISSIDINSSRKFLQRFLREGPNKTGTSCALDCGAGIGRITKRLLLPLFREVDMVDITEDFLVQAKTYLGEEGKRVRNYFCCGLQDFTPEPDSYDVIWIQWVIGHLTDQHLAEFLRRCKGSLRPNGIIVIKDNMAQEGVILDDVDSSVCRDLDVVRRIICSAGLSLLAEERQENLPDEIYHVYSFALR
B2AR arrestin ag – qHTS assay of beta-arrestin-biased ligands of beta2-adrenergic receptor: NCGC Sytravon Library Screen; Beta-2 adrenergic receptor (Homo sapiens), P07550; HTLA Tango cells, beta-arrestin recruitment, luciferase luminescence, 18 h; Potency, µM (doses to about 46.1 µM), hits mostly activators; 44,000 tested, under 10 active; AID 1347077, 2019;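 further: potency means the concentration at half of the fitted maximal effect; 0% = DMSO and full agonism = EC100 isoproterenol or metaproterenol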
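Receptor–beta-arrestin recruitment read by tTA-responsive luciferase: compound titrations (up to 46 µM) incubated 18 h with Tango cells, then luminescent substrate 15 min at room temperature. Concentration-response fits classified by r2, efficacy and activity.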
DRV1 agonist – qHTS for Agonists of Human Resolvin D1 Receptor DRV1; Probable G-protein coupled receptor 32 (Homo sapiens), O75388; CHO-K1 GPR32 beta-arrestin PathHunter luminescence, 90 min; zero percent set by DMSO-only wells; activation, % at 76.9 µM; hit rate 2.5% among 48,000; AID 1346428, 2018;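 active means activation of at least 60% and not above a set upper limit, about 1 call in 100 departs from these limits; inconclusive means activation of 40% to 60%, or above that upper limit; inactive means activation under 40%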; further: 0% is about no effect
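PathHunter enzyme-fragment complementation, CHO-K1 GPR32 stable line; 2,500 cells/well, overnight attach; cpd 90 min 37 °C 5% CO2; detection reagent 1 h RT; chemiluminescence. DMSO = EC0.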
GALK inhibitor – qHTS Assay for Inhibitors of Human Galactokinase (GALK): NCGC Sytravon Library Screen; recombinant GALK, Kinase-Glo ATP luminescence, 1 h; Potency, µM (titrated, usually from 57.5 µM), for the others: at the highest dose activity, negative = inhibition, actives largely listed as inhibitors; 44,000 tested, under 10 active; AID 1347072, 2019;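 further: plate controls were full GALK reaction for no effect and reaction lacking GALK for full effect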
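Reactions with and without enzyme served as controls. GALK at 5 nM phosphorylates 100 uM galactose using 35 uM ATP (HEPES pH 8.0, Mg2+) for 1 h at RT, with luminescence read 10 min after adding Kinase-Glo Plus.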
TSG101-PTAP inh – qHTS Validation Assay for Inhibitors of HIV-1 Budding by Blocking the Interaction of PTAP/TSG101: Sytravon Library Screen. AID 1347069, 2019. 44,000 tested, under 10 active. Tumor susceptibility gene 101 protein (Homo sapiens), Q99816. Potency, µM (top dose mostly 115 µM), most hits filed as inhibitors. Fluorescence polarization, FITC-PTAP peptide/Tsg101, 20 min; further: potency means the concentration at half of the fitted maximal effect; 0% is about no effect
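FITC-labeled PTAP peptide (50 nM final) binding to Tsg101 binding domain (10 uM final) read by fluorescence polarization after 20 min at r.t. in HEPES pH 7.5 buffer. Actives by CRC class, <25 µM.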
Sfp qHTS opt – qHTS Assay for Inhibitos of Bacillus subtilis Sfp phosphopantetheinyl transferase (PPTase): Chemistry Optimization Followup; shares compounds with NTMT1 inh; purified Sfp PPTase enzyme activity, qHTS; Potency, µM (doses to about 114 µM), inactives show at the top dose activity change, negative = inhibition, usual class: inhibitors; hit rate 78% among 230
HM489 growth – qHTS for Inhibitos of Bacillus subtilis Sfp phosphopantetheinyl transferase (PPTase): Chemistry Optimization Followup in B. Subtilis HM489 | B. subtilis HM489 (acpS-) growth, BacTiter-Glo, 5 h | AID 540353, 2011 | Potency, µM (series often up to 114 µM), without a hit: at the highest dose activity change, negative = inhibition, hits mostly inhibitors | shares compounds with NTMT1 inh | hit rate 50% among 220
Sfp gel opt – Gel-Based Assay for Inhibitos of Bacillus subtilis Sfp phosphopantetheinyl transferase (PPTase): Chemistry Optimization Followup. AID 540355, 2011. purified Sfp PPTase, gel-based product detection. shares compounds with NTMT1 inh. hit rate 54% among 220. Potency, µM (titrated, usually from 250 µM), inactives show at the highest dose activity change, negative = inhibition, usual class: inhibitors
Sfp SAR2 – qHTS Assay for Inhibitors of Bacillus subtilis Sfp phosphopantetheinyl transferase (PPTase): SAR Round 2 | purified Sfp enzyme, PPTase activity, qHTS | AID 602370, 2012 | Potency, µM (titrated, usually from 57.1 µM), inactives show at the top dose activity change, negative = inhibition, hits mostly inhibitors | hit rate 87% among 230 | shares compounds with NTMT1 inh
HSD17B4 counter – Extended Characterization of HPGD Inhibitors: Counterscreen Against HSD17b4 | shares compounds with NTMT1 inh | purified HSD17B4, estradiol/NAD+, NADH fluorescence | Potency, µM (top dose mostly 57.1 µM), for the others: top-dose activity change, negative = inhibition, hits mostly inhibitors | hit rate 10% among 230 | AID 743187, 2013
ALDH1A1 counter – Extended Characterization of HPGD Inhibitors: Counterscreen Against ALDH1A1 | Potency, µM (series often up to 57.1 µM), for the others: at the top dose activity change, negative = inhibition, hits mostly inhibitors | hit rate 93% among 230 | shares compounds with NTMT1 inh | recombinant ALDH1A1, NADH fluorescence, propionaldehyde/NAD+
NNMT inh – Counterscreen qHTS for Inhibitors of N-terminal methyltransferase 1 (NTMT1): NNMT MTaseGlo assay | shares compounds with NTMT1 inh | NNMT MTase-Glo luminescence, SAH detection | Potency, µM (top dose mostly 57.1 µM), for inactives: top-dose activity, negative = inhibition, most hits filed as inhibitors | hit rate 10% among 120 | AID 1645878, 2021
Target sequence (P40261 whole entry, looked up): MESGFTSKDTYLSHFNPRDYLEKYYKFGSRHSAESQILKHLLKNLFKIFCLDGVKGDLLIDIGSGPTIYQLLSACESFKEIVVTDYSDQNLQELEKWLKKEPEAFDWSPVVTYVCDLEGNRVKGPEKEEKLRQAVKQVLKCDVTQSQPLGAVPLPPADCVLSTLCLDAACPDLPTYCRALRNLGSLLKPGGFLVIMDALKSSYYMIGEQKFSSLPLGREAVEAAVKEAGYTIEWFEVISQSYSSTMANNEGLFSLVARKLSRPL
* = called active by the depositor; i = inactive; ? = inconclusive; . = not tested or not shown; ! = not confirmed by another sample; [ ] = dose if it differs, or a comment. Compounds with a hit are over-represented: about 3.7% of the library has one in this group of screens. Unless noted, the call rests on the fitted dose curve; in most records, active means well fitted curve in the direction sought with a large enough effect; inconclusive means small, poorly fitted or top-dose-only effect, or another doubt; inactive means no such curve, though single readings can be large; an effect the other way counts as inactive or inconclusive.

SMILES | FH mod | NTMT1 inh | B2AR arrestin ag | DRV1 agonist | GALK inhibitor | TSG101-PTAP inh | NNMT inh | others
Cc1cc(-c2nnc3n2CCCCC3)c(C)n1-c1ccc(Cl)c(Cl)c1 | . | 19% | . | . | . | . | . | HSD17B4 counter=11%;ALDH1A1 counter=0.61µM*
COc1ccc(O)c(CNc2ccc(S(=O)(=O)Nc3nccs3)cc2)c1 | . | 2% | . | . | . | . | .
C[C@H]1CC(=O)Nc2cccc(-c3cnn(C(C)(C)C)c3)c2N1 | 1% | -8%[57.5 µM] | . | . | . | . | .
Clc1ccc(Nc2nnc(Cc3ccncc3)c3ccccc23)cc1 | -3% | 89µM*! | . | 72* | . | . | ?
Cc1cc(C)nc(NC(=S)N2CCN(c3ccc(C(=O)O)cc3)CC2)c1 | . | ? | . | . | . | . | . | Sfp qHTS opt=9.4µM*;HM489 growth=-1%;Sfp gel opt=-56%;Sfp SAR2=3.2µM*;HSD17B4 counter=?;ALDH1A1 counter=22µM*
Fc1cnc(-c2ccccc2C(F)F)nc1NCC1CCN(c2cnccn2)C1 (centres undefined) | . | -1% | . | . | . | . | .
CCN(CC)C(C)CN1c2ccccc2Sc2ccccc21 (centres undefined) | -4%[53.3 µM] | -21%[57.5 µM] | . | 46 | . | . | .
O=C1CCc2cc(S(=O)(=O)Nc3ccc(F)c(Cl)c3)c(F)cc2N1 | 4% | ? | . | . | . | . | .
CCCNC(=O)c1ccc2c(c1)sc1nc(-c3ccc(C)cc3)cn12 | 2% | 14% | i | -4 | -12% | i | .
COc1cccc(CN(C(=O)c2oc3ccccc3c2C)C2CCS(=O)(=O)C2)c1 (centres undefined) | -2% | -2% | i | -23 | 8% | i | .
Cc1ccnc(NC(=S)N2CCN(c3cc(F)cc(Cl)c3)CC2)c1 | . | . | . | . | . | . | . | Sfp qHTS opt=1.2µM*;HM489 growth=15µM*;Sfp gel opt=10µM*;Sfp SAR2=1.6µM*;HSD17B4 counter=-21%;ALDH1A1 counter=7.6µM*
NC1CCC(N[C@@H]2C[C@H]2c2ccccc2)CC1 (some centres undefined) | 1% | ? | . | . | . | . | .
CCC12CCCN3CCc4c(n(c5ccccc45)C(O)C1)C32 (centres undefined) | -2% | 7%[57.5 µM] | . | . | . | . | .
Cc1ccc(Nc2nnc(Cc3ccncc3)c3ccccc23)cc1Br | . | 1% | . | . | . | . | .
